Experiment [1] is described as follows: qHTS assay to identify small molecule agonists of the peroxisome proliferator-activated receptor delta (PPARd) signaling pathway - cell viability counter screen (AID 743211). Note: nearly all actives have a fitted effect of over 55% in size. Note: potency is the fitted concentration of half-maximal effect. The gist of the method: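 Tox21 library compounds, delivered in DMSO, were incubated 17 h with PPARd-bla HEK293H cells; cytotoxicity was taken from CellTiter-Glo luminescence read 30 min after reagent addition.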
A general note: Quantitative high-throughput screening tests each substance at several concentrations.

Experiment [2] can be described thus: qHTS assay to identify small molecule antagonists of the peroxisome proliferator-activated receptor delta (PPARd) signaling pathway - cell viability counter screen (AID 743213). Note: nearly all actives have a fitted effect of over 50% in size. Note: potency is the fitted concentration of half-maximal effect. The gist of the method:
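Viability counter-screen, qHTS format: PPARd-bla HEK293H, L165041 300 nM final, 17 h compound exposure at 37 C, CellTiter-Glo luminescence after 30 min RT.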

The nature of experiment [3]: qHTS assay to identify small molecule antagonists of the farnesoid-X-receptor (FXR) signaling pathway - cell viability counter screen (AID 743221; active = well fitted cell-killing curve with a large enough effect in the repeat runs, not every such curve was filed as active; note: nearly all actives have a fitted effect of over 50% in size; note: potency is the fitted concentration of half-maximal effect). The gist of the method:
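Cytotoxicity is taken from ATP luminescence (CellTiter-Glo, 30 min, room temperature) in FXR-bla HEK 293T cells previously incubated 16 h at 37 C with compound and chenodeoxycholic acid at 50 uM final.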

The target of experiment [4] is Vitamin D3 receptor (Homo sapiens) (UniProt P11473). Nature of the experiment: qHTS assay to identify small molecule agonists of the vitamin D receptor (VDR) signaling pathway (AID 743222; calls by dose curve). In short, it runs like this: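 Fluorescence from cleaved LiveBLAzer B/G FRET substrate served as readout. VDR-bla cells had been treated 16 h at 37C with test compounds in DMSO, following a 4 h settling period, and substrate was loaded for 2 h at RT.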
Sequence of Vitamin D3 receptor (Homo sapiens) (P11473 whole entry, looked up): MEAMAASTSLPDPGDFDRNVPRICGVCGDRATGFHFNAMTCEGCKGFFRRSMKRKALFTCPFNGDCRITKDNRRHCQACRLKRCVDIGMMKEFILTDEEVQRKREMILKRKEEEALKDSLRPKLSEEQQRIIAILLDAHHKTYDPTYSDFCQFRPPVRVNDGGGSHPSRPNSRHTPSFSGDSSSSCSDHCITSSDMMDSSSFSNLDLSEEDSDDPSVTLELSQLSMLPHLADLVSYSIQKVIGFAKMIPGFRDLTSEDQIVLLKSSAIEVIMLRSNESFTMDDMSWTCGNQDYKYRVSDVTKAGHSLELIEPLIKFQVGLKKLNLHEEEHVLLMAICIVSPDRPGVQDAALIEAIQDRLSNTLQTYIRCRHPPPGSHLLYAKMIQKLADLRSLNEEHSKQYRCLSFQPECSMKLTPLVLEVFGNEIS

The target is the same in experiment [5]. Nature of the experiment: qHTS assay to identify small molecule antagonists of the vitamin D receptor (VDR) signaling pathway (AID 743223; active = well fitted inhibition curve with a large enough effect in the signal ratio in the repeat runs, not every such curve was filed as active; the % refers to the signal ratio). In short, it runs like this:
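Quantitative HTS in VDR-bla reporter cells stimulated with 1alpha,25-dihydroxyvitamin D3, 3 nM final. Compound exposure 16 h, 37C, 5% CO2. Read-out: beta-lactamase FRET substrate fluorescence, 2 h RT.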

Experiment [6] is described as follows: qHTS assay to identify small molecule agonists of the vitamin D receptor (VDR) signaling pathway - cell viability counter screen (AID 743224). Note: nearly all actives have a fitted effect of over 50% in size. Note: potency is the fitted concentration of half-maximal effect. The gist of the method:
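Compounds were pin-transferred onto VDR-bla cells plated 4 h earlier; following 16 h incubation at 37C, cell viability was quantified by CellTiter-Glo luminescence after 30 min at room temperature.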

Experiment [7] in a line: qHTS assay to identify small molecule agonists of the NFkB signaling pathway - cell viability counter screen (AID 1159515; calls by dose curve; note: nearly all actives have a fitted effect of over 55% in size; note: potency is the fitted concentration of half-maximal effect). In short, it runs like this:
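Parallel cytotoxicity counter screen in ME-180 cells carrying an NFkB-response-element beta-lactamase reporter, 2,000 cells/well. Compound exposure lasted 5 hr at 37 C, 5% CO2. Cell viability was quantified by CellTiter-Glo luminescence.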

Experiment [8] can be described thus: qHTS assay to identify small molecule agonists of the endoplasmic reticulum stress response signaling pathway - cell viability counter screen (AID 1159517; calls by dose curve; note: nearly all actives have a fitted effect of over 50% in size; note: potency is the fitted concentration of half-maximal effect). The gist of the method:
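Cytotoxicity of test compounds toward ESRE-bla HeLa cells was assessed after 5 hr exposure. The luminescent CellTiter-Glo signal was measured 30 min after reagent addition.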

A short description of experiment [9]: qHTS assay to identify small molecule antagonists of the retinoid-related orphan receptor gamma (ROR-gamma) signaling pathway - cell viability counter screen (AID 1159520). Note: nearly all actives have a fitted effect of over 50% in size. Note: potency is the fitted concentration of half-maximal effect. In short, it runs like this:
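Tet-on ROR gamma CHO cells (1,000/well) were plated 4 hr, given compounds in DMSO for 2 hr at 37 C, then induced with 1 uM final doxycycline for 16 hr. Viability was read as ATP by CellTiter-Glo luminescence after 30 min.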

Experiment [10] concerns the target Nuclear receptor ROR-gamma (Homo sapiens) (UniProt P51449). The experiment in a line: qHTS assay to identify small molecule antagonists of the retinoid-related orphan receptor gamma (ROR-gamma) signaling pathway (AID 1159521; note: nearly all actives have a fitted effect of over 50% in size; note: potency is the fitted concentration of half-maximal effect). The gist of the method: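 Inducible-expression reporter assay: doxycycline (1 uM final) switched on RORγ in CHO cells bearing a ROR response element-luciferase construct, with test compounds present from 2 h beforehand. Decreased luminescence after 16 h defined antagonist activity.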

Experiment [11] is described as follows: qHTS assay to identify small molecule agonists of the AP-1 signaling pathway (AID 1159526; calls by dose curve).
The target in experiment [12] is Peroxisome proliferator-activated receptor delta (Homo sapiens) (UniProt Q03181). Nature of the experiment: qHTS assay to identify small molecule agonists of the peroxisome proliferator-activated receptor delta (PPARd) signaling pathway (AID 743212; calls by dose curve;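 note: HEK293H cells with PPARd UAS beta-lactamase reporter GeneBLAzer system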). In short, it runs like this: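 Beta-lactamase reporter read by fluorescence (LiveBLAzer B/G FRET, 2 h, room temperature). Test agents, in DMSO, incubated at 37 C with PPARd-bla HEK293H cells.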
Sequence of Peroxisome proliferator-activated receptor delta (Homo sapiens) (Q03181 whole entry, looked up): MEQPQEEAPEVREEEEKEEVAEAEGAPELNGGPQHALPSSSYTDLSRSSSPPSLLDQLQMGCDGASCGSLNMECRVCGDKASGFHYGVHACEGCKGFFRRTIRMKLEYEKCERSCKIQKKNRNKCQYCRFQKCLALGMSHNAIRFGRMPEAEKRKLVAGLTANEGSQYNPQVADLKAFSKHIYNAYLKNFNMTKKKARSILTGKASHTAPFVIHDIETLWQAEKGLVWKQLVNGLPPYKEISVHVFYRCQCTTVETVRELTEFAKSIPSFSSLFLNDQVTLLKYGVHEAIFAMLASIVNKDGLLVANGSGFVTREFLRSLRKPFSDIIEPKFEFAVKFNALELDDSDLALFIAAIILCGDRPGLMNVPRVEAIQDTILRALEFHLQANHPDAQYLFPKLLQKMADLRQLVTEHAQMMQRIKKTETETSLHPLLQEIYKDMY

Experiment [13] shares this target. The experiment in a line: qHTS assay to identify small molecule antagonists of the peroxisome proliferator-activated receptor delta (PPARd) signaling pathway (AID 743215; active = well fitted inhibition curve with a large enough effect in the signal ratio in the repeat runs, not every such curve was filed as active; the % refers to the signal ratio;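 note: cells stimulated with agonist L165041 at 300 nM final during compound exposure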; note: potency is the fitted concentration of half-maximal effect). In short, it runs like this: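 Plated HEK293H PPARd-bla cells rested 5 h at 37 C and 5% CO2. Compound, then agonist L165041 at 300 nM final, was added; 17 h at 37 C followed. Substrate loading, 2 h room temperature, fluorescence measured.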

Experiment [14] is described as follows: qHTS assay to identify small molecule agonists of the farnesoid-X-receptor (FXR) signaling pathway - cell viability counter screen (AID 743218). Note: nearly all actives have a fitted effect of over 45% in size. Note: potency is the fitted concentration of half-maximal effect. In short, it runs like this: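 Viability of FXR-bla HEK 293T cells is measured by ATP-based CellTiter-Glo luminescence following 16 h compound treatment at 37 C and a prior 2 h room-temperature beta-lactamase substrate step.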

Experiment [15] is described as follows: qHTS assay to identify small molecule antagonists of the vitamin D receptor (VDR) signaling pathway - cell viability counter screen (AID 743225). Note: nearly all actives have a fitted effect of over 50% in size. Note: potency is the fitted concentration of half-maximal effect. The gist of the method:
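Same-well multiplex: following 16 h treatment of HEK 293T cells carrying a UAS-driven beta-lactamase reporter with compound and agonist (3 nM final), and a 2 h FRET substrate step, CellTiter-Glo was added and luminescence read after 30 min.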

For experiment [16], the target named is Retinoic acid receptor RXR-alpha (Homo sapiens) (UniProt P19793). The experiment in a line: qHTS assay to identify small molecule agonists of the RXR signaling pathway (AID 1159527; calls by dose curve; note: nearly all actives have a fitted effect of over 35% in size). In short, it runs like this:
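Compounds in DMSO were added to RXR-alpha-UAS-bla HEK 293T cells kept in 2% charcoal-stripped serum, and incubated 16 hr at 37 C with 5% CO2. Reporter signal came from a 2 hr B/G FRET substrate step.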

Experiment [17] in a line: qHTS assay to identify small molecule agonists of the AP-1 signaling pathway - cell viability counter screen (AID 1159525; calls by dose curve; note: nearly all actives have a fitted effect of over 55% in size). In short, it runs like this:
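Each titration point was normalised to DMSO and tetra n-octyl ammonium bromide controls. The read was Cell Titer Glo luminescence after 30 min at RT, following 5 h compound exposure of ME-180 AP-1-bla cells at 37 °C.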

In experiment [18] the target is Bile acid receptor (Homo sapiens) (UniProt Q96RI1). The experiment in a line: qHTS assay to identify small molecule agonists of the farnesoid-X-receptor (FXR) signaling pathway (AID 743220; active = well fitted activation curve with a large enough effect in the signal ratio in the repeat runs, not every such curve was filed as active; the % refers to the signal ratio). The gist of the method:
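FXR-UAS-bla HEK 293T cells carrying a UAS-driven beta-lactamase reporter were plated for 5 h at 37C/5% CO2, then exposed to DMSO-dissolved Tox21 10K compounds for 16 h at 37C. A LiveBLAzer B/G FRET substrate was loaded for 2 h at room temperature before fluorescence reading.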

Experiment [19] has the same target. Nature of the experiment: qHTS assay to identify small molecule antagonists of the farnesoid-X-receptor (FXR) signaling pathway (AID 743217; active = well fitted inhibition curve with a large enough effect in the signal ratio in the repeat runs, not every such curve was filed as active; the % refers to the signal ratio). In short, it runs like this: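 Screen of the Tox21 10K library in quantitative HTS format using FXR-UAS-bla HEK 293T reporter cells. Agonist chenodeoxycholic acid, 50 uM final, added with compounds; 16 h incubation at 37 °C; beta-lactamase FRET fluorescence measured.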

Drawing on PubChem BioAssay (Tox21), this text covers Potency for 7 molecules.

Molecules are shown by their SMILES. Where “and” joins values, the source holds several entries; their conditions need not be identical. Equal values may be shown once. Results filed as inconclusive are left out. Some compounds were tested as several samples or in several runs, with calls that do not always agree. Calls of active or inactive are those of the source. Unless noted, calls come from the whole dose curve; as a rule, active = well fitted curve in the direction sought with a large enough effect in the repeat runs; inconclusive = weak or mixed curves; inactive = no such curve, though single readings can be large; an effect the other way counts as inactive or inconclusive.

Sequence of Bile acid receptor (Homo sapiens) (Q96RI1 whole entry, looked up): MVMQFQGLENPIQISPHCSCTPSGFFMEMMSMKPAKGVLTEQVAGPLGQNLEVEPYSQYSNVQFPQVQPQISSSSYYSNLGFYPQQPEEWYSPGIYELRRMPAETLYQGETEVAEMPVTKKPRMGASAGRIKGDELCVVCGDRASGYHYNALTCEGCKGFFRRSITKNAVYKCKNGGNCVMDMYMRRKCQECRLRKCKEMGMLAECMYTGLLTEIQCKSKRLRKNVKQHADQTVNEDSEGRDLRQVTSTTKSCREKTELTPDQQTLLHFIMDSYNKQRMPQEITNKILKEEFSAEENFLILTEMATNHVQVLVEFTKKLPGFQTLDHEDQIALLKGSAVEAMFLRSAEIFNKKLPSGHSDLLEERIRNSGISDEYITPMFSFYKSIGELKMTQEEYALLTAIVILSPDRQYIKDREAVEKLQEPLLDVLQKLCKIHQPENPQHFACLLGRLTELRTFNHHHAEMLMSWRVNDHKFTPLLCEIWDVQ
Sequence of Retinoic acid receptor RXR-alpha (Homo sapiens) (P19793 whole entry, looked up): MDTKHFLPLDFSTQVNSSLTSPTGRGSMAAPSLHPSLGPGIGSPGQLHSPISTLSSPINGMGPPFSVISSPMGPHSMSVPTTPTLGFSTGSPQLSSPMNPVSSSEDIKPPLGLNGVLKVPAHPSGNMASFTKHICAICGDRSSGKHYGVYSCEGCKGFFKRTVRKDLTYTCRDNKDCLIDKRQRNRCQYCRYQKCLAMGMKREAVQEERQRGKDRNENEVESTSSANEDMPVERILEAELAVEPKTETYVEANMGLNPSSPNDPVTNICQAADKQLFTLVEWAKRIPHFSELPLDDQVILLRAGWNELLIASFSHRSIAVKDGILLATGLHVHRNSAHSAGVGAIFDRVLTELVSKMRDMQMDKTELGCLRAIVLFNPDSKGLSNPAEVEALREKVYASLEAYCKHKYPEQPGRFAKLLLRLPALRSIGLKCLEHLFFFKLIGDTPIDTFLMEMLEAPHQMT

For `CC(Cc1ccc(OCC(=O)O)cc1)NCC(O)c1csc(C(F)(F)F)n1` (stereo unspecified), the Potency result in experiment [1], in experiment [2], in experiment [3], in [4], in [5] and in experiment [6] was “inactive” throughout. For the same molecule, the Potency result in experiment [7], in [8], in [9], in [10] and in [11] was “inactive” in each case.

As for `ClC1=C(Cl)[C@]2(Cl)[C@H]3[C@H]([C@@H]4C=C[C@H]3C4)[C@@]1(Cl)C2(Cl)Cl`, the Potency result in experiment [12], in [2], in [13], in experiment [3], in experiment [5] and in [15] was “inactive” each time. For the same molecule, the Potency result in [16] was “inactive”. Moreover, the Potency in experiment [14] is 38.9 µM (active); in experiment [6], “inactive and 54.9 µM (active)”; in experiment [7], 54900 nM (active); in [8], 21.8 µM (active) and 49 µM (active); in [9], 61 µM (active); in experiment [10] it was 54.4 µM (active).

Regarding `O=C1C[C@@H]2OCC=C3CN4CC[C@]56c7ccccc7N1[C@H]5[C@H]2[C@H]3C[C@H]46`, the Potency result in [2], in experiment [3], in experiment [15], in experiment [7], in [8] and in experiment [9] was “inactive” each time. For the same molecule, the Potency entry in experiment [10], in experiment [17] and in experiment [11] was “inactive” each time.

In the case of `Clc1ccc(C(c2ccc(Cl)cc2)C(Cl)Cl)cc1`, the Potency result in experiment [12], in experiment [13], in [18], in [3] and in experiment [5] was “inactive” in each case. Besides, the Potency in experiment [6] is 49.8 µM (active) and 38.9 µM (active); in experiment [7], 49800 nM (active); in experiment [8], 22.2 µM (active) and 54.9 µM (active); in experiment [10] it was 55.4 µM (active) and 54.5 µM (active).

Take `Brc1cccc(-c2ccccc2)c1`: the Potency entry in experiment [1], in experiment [2], in experiment [19], in experiment [14], in experiment [18] and in experiment [3] was “inactive” in each case. Further, the Potency result in experiment [5], in experiment [6], in experiment [7], in experiment [8], in experiment [9] and in [10] was “inactive” throughout. For the same molecule, the Potency result in [17] and in experiment [11] was “inactive” in each case.

`CN(C)C(=S)SSC(=S)N(C)C`: the Potency in [1] is 76.5 nM (active) and 38.9 nM (active) and 188 nM (active); in [2] it was 108 nM (active) and 30.9 nM (active) and 298 nM (active); in experiment [14], 121 nM (active) and 30.9 nM (active) and 841 nM (active); in experiment [3], 121 nM (active) and 43.6 nM (active) and 237 nM (active); in experiment [7], 674 nM (active); in experiment [9], 33.9 µM (active) and 433 nM (active) and 422 nM (active). In addition, in experiment [10], the Potency was 85.1 nM (active) and 344 nM (active) and 266 nM (active). The Potency entry in [4] and in [8] was “inactive” each time.

Turning to `C=CC(=O)[O][Sn]([CH2]CCC)([CH2]CCC)[CH2]CCC`, the Potency is 1.95 µM (active) in experiment [1]; 3.47 µM (active) in experiment [2]; 776 nM (active) in experiment [13]; 3.89 µM (active) in experiment [3]; 1.38 µM (active) in experiment [6]; 3090 nM (active) in [15]. Moreover, the Potency in experiment [7] was 977 nM (active); in experiment [8], 977 nM (active); in experiment [9] it was 1.09 µM (active); in [10], 0.611 µM (active). The Potency result in experiment [4] was “inactive”.
